We go through 40 compounds from PubChem BioAssay (Tox21).

Results filed as inconclusive are left out. Entries that show only a call come without a potency. The source made the active and inactive calls. The call rests on the fitted dose curve; in most records, active means well fitted cell-killing curve with a large enough effect in the repeat runs; inconclusive means weak or mixed curves, or effect the other way; inactive means no such curve, though single readings can be large or run the other way.
Potency means the concentration at half of the fitted maximal effect.

A short description of this experiment: qHTS assay to identify small molecule antagonists of the thyroid receptor (TR) signaling pathway - cell viability counter screen (AID 743064). Further: nearly all actives have a fitted effect of over 50% in size. The settings on record: GH3.TRE-Luc viability, CellTiter-Fluor, 24 h; series mostly up to 70.3 µM. From the text:
National Center for Advancing Translational Sciences [NCATS]
NIH Chemical Genomics Center [NCGC]
U.S. Environmental Protection Agency [EPA]
National Institutes of Environmental Health Sciences [NIEHS]
National Toxicology Program [NTP]
U.S. Food and Drug Administration [FDA]
Thyroid receptor (TR), a nuclear hormone receptor, plays an important role in development, proliferation, differentiation, metabolism, brain function, and cardiovascular system. […] To profile the Tox21 10K compound library in TR signaling, a cell-based GH3-TRE-Luc assay (GH3.TRE-Luc cell line, developed by the laboratory of Dr. Albertinka J. Murk, Wageningen University) was used to measure the inhibition of TR. GH3 (rat pituitary tumor) cells stably expressing a TR activity sensor consisting of two TR response elements and a luciferase reporter gene. The cytotoxicity of the Tox21 compound library against the GH3.TRE-Luc cell line was tested in parallel by measuring the cell viability using CellTiter-Fluor assay (Promega, Madison, WI) in the same wells.
Tox21 Assay Protocol Summary:
GH3.TRE-Luc cells were dispensed at 1500 cells/4 uL/well into 1536-well white solid bottom plates using a Multidrop Combi dispenser (Thermo Fisher Scientific Inc., Waltham, MA). After the assay plates were incubated at 37 C for 4 hours, 23 nL of library compound or DMSO controls was transferred to the assay plates by a pintool station (Kalypsys, San Diego, CA), followed by addition of 1 ul of T3 (1 nM, final concentration in the wells) to stimulate TR transactivation. The assay plates were incubated at 37 C for 23.5 h, and then 1 uL of CellTiter-Fluor reagent (Promega, Madision, WI) of measuring cytotoxicity was added to each well using a Bioraptr Flying Reagent Dispenser (FRD) workstation (Beckman Coulter, Indianapolis, IN, USA). The plates were incubated at 37C and 5% CO2 for additional 30 min, and fluorescence intensity was measured by a ViewLux plate reader (PerkinElmer, Shelton, CT).
Consider `OCCN1C[C@H](O)[C@@H](O)[C@H](O)[C@H]1CO`, for which the Potency result was “inactive”.

As to `Cc1ccc(Nc2ccc(O)c3c2C(=O)c2ccccc2C3=O)cc1`, the Potency entry was “inactive”. With `Cc1cc(C)cc(OCC2CNC(=O)O2)c1` (stereo not given), the Potency result is “inactive”.

As to `C#CC(O)C(CC)CCCC` (stereo not given), the Potency entry was “inactive”. As for `CCCCCCCCCCCCCCC`, the Potency result is “inactive”.

Regarding `N#CCN(CC#N)CCN(CC#N)CC#N`, the Potency result is “inactive”. To `C=C(C)C(=O)NCCCN(C)C` belongs “inactive”. For the compound `c1cc(CN2CCCCC2)cc(OCCCNc2nc3ccccc3s2)c1`, the Potency was 11.9 µM (active).

In the case of `Cc1cc(C)c(NC(=O)CN(CC(=O)O)CC(=O)O)c(C)c1Br`, the Potency result is “inactive”. With `NC(=O)c1c(Cl)cccc1Cl`, the Potency entry is “inactive”. For the compound `CCCCCCCCCCCCI`, the Potency entry was “inactive”. Regarding `CCCCc1ccc(N)cc1`, the Potency entry was “inactive”. For the compound `CCCOCC(C)OCC(C)O` (stereo not given), the Potency result was “inactive”. On to `CC1=CC(=O)CCC1`, for which the Potency result was “inactive”. To `CC1(C)SC(C)(C)SC(C)(C)S1` belongs “inactive”; to `C#CC(O)CCCCC` (stereo not given), “inactive”; to `Cc1ncc(CSSCc2cnc(C)c(O)c2CO)c(CO)c1O`, “inactive”.

`CCCc1ccc(N)cc1`: the Potency entry is “inactive”. For `CCC(C)OC(=O)N1CCCCC1CCO` (stereo not given) the value was “inactive”. For `Fc1ccccc1-c1ccccc1` the value was “inactive”. As for `CCCc1ccccc1O`, the Potency entry was “inactive”. For the compound `CCOC(=O)Nc1ccc2c(c1)N(C(=O)CCN1CCOCC1)c1ccccc1S2`, the Potency entry was “inactive”. For `CCCCC1CCCCC(=O)O1` (stereo not given), the Potency result was “inactive”. For `CCCCCCCCCCCCCCCCCC(=O)OCCCCCCCCCCCCCC(C)C`, the Potency result was “inactive”. As to `O=C(O)c1ccccc1-c1ccc(C(F)(F)F)cc1`, the Potency result is “inactive”. `O=C(O)C(O)[C@H](O)[C@@H](O)[C@H](O)[C@H](O)CO` (stereo not given in full): the Potency result was “inactive”. Turning to `COc1cccc(OC)c1`, the Potency result is “inactive”.

On to `CCOC(=O)Cn1c(=O)sc2cccc(Cl)c21`, for which the Potency entry is “inactive”. As for `C#CC(C)(O)CC(C)C` (stereo not given), the Potency entry is “inactive”. In the case of `CCn1cc(C(=O)O)c(=O)c2cc(F)c(N3CCN(C)CC3)cc21`, the Potency entry was “inactive”.

Take `C1COCCO1`: the Potency entry is “inactive”. To `CC1CCN(CCCC(=O)c2ccc(F)cc2)CC1` belongs “inactive”; to `COc1nc(C)nc(N)n1`, “inactive”. On to `CCN1CCN(c2cc3c(cc2F)c(=O)c(C(=O)O)cn3C2CC2)CC1`, for which the Potency result is “inactive”.

For the compound `CSc1ccc(C=O)cc1`, the Potency result was “inactive”. To `Cn1cnc2c(=O)[nH]c(N)nc21` belongs “inactive”; to `O=C(O)c1ccccc1S`, “inactive”. Consider `CCc1cc(S(=O)(=O)O)c2cc(C(C)C)cccc1-2`, for which the Potency entry is “inactive”. To `COc1cc(C(=O)N2CCOCC2)cc(OC)c1OC` belongs “inactive”; to `c1ccc(SCCSc2ccccc2)cc1`, “inactive”.
